Measured values as given in PubChem BioAssay AID652054 (National Center for Advancing Translational Sciences (NCATS), 2013).
The campaign covered roughly 360,000 compounds. About 9,100 (2.5%) were called active. Inconclusive results (about 4%) are left out. The sample holds actives, similar compounds and a random draw of the others, so the mix is not that of the screen. A number with no mark means an inactive call. Cut-off read from the data, not from the text of the source: active = max response below about -50%; inconclusive = no clear call, values can overlap the other calls; inactive = above that.

biological target: D(3) dopamine receptor (Homo sapiens) (UniProt P35462); test: qHTS of D3 Dopamine Receptor Antagonist: qHTS; details: D3R cells, DiscoveRx beta-arrestin luminescence, antagonist mode; active compounds read low
Summary of the method: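 Cells expressing the human receptor were seeded at 1500 cells/well, incubated overnight at 37 degrees C in 5% CO2, then exposed to library compounds with dopamine controls for 90 minutes at 37 degrees C before luminescent detection.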
% is set by controls: 0 for no effect and ±100 for the full control effect.

D(3) dopamine receptor (Homo sapiens), sequence (P35462 whole entry, looked up): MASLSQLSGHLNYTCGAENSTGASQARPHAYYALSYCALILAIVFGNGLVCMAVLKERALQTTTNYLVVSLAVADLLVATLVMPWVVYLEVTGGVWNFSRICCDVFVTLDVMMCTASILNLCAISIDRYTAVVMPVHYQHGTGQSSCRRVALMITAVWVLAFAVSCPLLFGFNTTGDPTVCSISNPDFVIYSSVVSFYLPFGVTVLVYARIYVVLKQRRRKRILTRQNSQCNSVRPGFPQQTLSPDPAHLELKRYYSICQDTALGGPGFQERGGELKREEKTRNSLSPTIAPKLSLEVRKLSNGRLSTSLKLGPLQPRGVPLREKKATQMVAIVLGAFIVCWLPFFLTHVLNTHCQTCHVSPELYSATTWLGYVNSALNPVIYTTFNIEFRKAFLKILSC

With Cc1nnc(OCC(=O)NCCC2=CCCCC2)c2ccccc12 the max response, negative = inhibition was -80.1% (active).
With COc1ccccc1N1CCN(Cc2cc(OC)c3c(c2)OCO3)CC1 the max response, negative = inhibition was -91.2% (active).
With COc1ccccc1N1CCN(Cc2ccc(OC)c3ccccc23)CC1 the max response, negative = inhibition was -67.7% (active).
CC(C)(C)NC(=O)C(CCc1ccccc1)n1c(=O)c(-c2ccccc2)nc2ccccc21 (configuration not stated) was tested, and the max response, negative = inhibition was -66.1% (active).
In the case of O=C(c1ccc(-c2ccccc2)cc1)C1CCCN(C(=O)c2cncs2)C1 (configuration not stated), the max response, negative = inhibition is reported as -57.7% (active).
With COc1cc2c(cc1O)C(SC)=NC(C)(C)C2 the max response, negative = inhibition was -89.4% (active).
CCOc1ccc(CN2CCN(Cc3c[nH]c4ccccc34)CC2)cc1 was tested, and the max response, negative = inhibition was -60% (active).
O=C(NCCc1c[nH]c2ccccc12)C1CCN(Cc2ccc(Br)cc2)CC1 was tested, and the max response, negative = inhibition was -82.8% (active).
For Cc1ccc(-c2nc(CSCC(=O)NC3CCN(Cc4ccccc4)CC3)c(C)o2)cc1, the max response, negative = inhibition was -76.3% (active).
In the case of CN(C)C(CNC(=O)c1cc2ccccc2o1)c1ccccc1 (configuration not stated), the max response, negative = inhibition is reported as -82.9% (active).
In the case of COc1cc(=O)[nH]c(=O)n1C(=O)Cc1ccccc1, the max response, negative = inhibition is reported as -54.3% (active).
With O=C(/C=C/c1ccc(Cl)c([N+](=O)[O-])c1)c1ccc(O)cc1 the max response, negative = inhibition was -79.6% (active).
In the case of CC1=C/C(=N\OS(=O)(=O)c2ccccc2)C=CC1=O, the max response, negative = inhibition is reported as -80.7% (active).
CN(O)C(=S)c1ccccc1 was tested, and the max response, negative = inhibition was -113% (active).
In the case of OC(COCC1COc2ccccc2O1)CN1CCN(c2ccc(F)cc2)CC1 (configuration not stated), the max response, negative = inhibition is reported as -58.5% (active).
In the case of CN(C)CCCn1c(=O)n(Cc2ccccc2)c(=O)c2c3c(sc21)CCCCC3, the max response, negative = inhibition is reported as -52.1% (active).
In the case of Cc1cccc(CN2CCN(Cc3cnn(-c4ccccc4F)c3)CC2CCO)n1 (configuration not stated), the max response, negative = inhibition is reported as -69% (active).
COc1cccc(CN2CCN(Cc3ccc4cccc(F)c4n3)CC2CCO)c1 (configuration not stated) was tested, and the max response, negative = inhibition was -65.2% (active).
OCCC1CN(Cc2cccc(OC3CCCC3)c2)CCN1Cc1ccsc1 (configuration not stated) was tested, and the max response, negative = inhibition was -81.9% (active).
With OCCC1CN(Cc2cccc(O)c2)CCN1CCc1ccccc1 (configuration not stated) the max response, negative = inhibition was -52.7% (active).
With CCC(O)C1CCN(Cc2cn(-c3ccc(OC)cc3)nc2-c2cccc(F)c2)CC1 (configuration not stated) the max response, negative = inhibition was -73% (active).

Compared with O=C(COc1ccc(Cl)cc1)NCCC1=CCCCC1, O=C(COc1cccc(-n2cnnn2)c1)NCCC1=CCCCC1 is higher in max response, negative = inhibition: -11.2% for the first, -5.35% for the second.

Going from COc1cc(CNCc2ccc(OC)c3ccccc23)cc(OC)c1OC to COc1ccc(CN2CCN(Cc3ccc(OC)c(OC)c3OC)CC2)cc1, the max response, negative = inhibition falls from 4.84% to -14%.

First: COc1cc(COCC(O)CN2CCN(Cc3ccc4c(c3)OCO4)CC2)cc(OC)c1OC (configuration not stated)
Second: CNCC(O)CN1CCN(c2ccccc2OC)CC1 (configuration not stated)
The max response, negative = inhibition of the first is lower: -12.9% for the first, 4.65% for the second.

First: CNc1cncc(-c2ccc(NS(C)(=O)=O)cc2)n1
Second: CC(=O)Nc1ccc(-c2ccnc3c2CC(C(=O)NC(C)C)O3)cc1 (configuration not stated)
The max response, negative = inhibition of the first is lower: -5.71% for the first, 23.5% for the second.

Compared with COc1ccc(CCNC(=O)Nc2ccc3c(c2)c(=O)n(C)n3C)cc1OC, COc1cc2c(cc1OC)C(Nc1ccc(S(N)(=O)=O)cc1)=NC(C)(C)C2 is lower in max response, negative = inhibition: 6.66% for the first, 3.38% for the second.

Compared with O=C(CC(CC(=O)c1ccccc1)c1ccco1)c1ccccc1, CN(Cc1ccccc1)C(=O)c1cccc(C(=O)N(C)Cc2ccccc2)c1 is lower in max response, negative = inhibition: 11.4% for the first, -13% for the second.

First: CSCCC(C(=O)NC(C)(C)C)n1c(-c2ccccc2)nc2ccccc21 (configuration not stated)
Second: CCC(C(=O)NC(C)(C)C)n1c(-c2ccccc2)nc2ccccc21 (configuration not stated)
The max response, negative = inhibition of the first is lower: -15.5% for the first, 0.73% for the second.

Going from Cc1cn([C@H]2C[C@H](O)[C@@H](CNC(=O)[C@H](N)Cc3cccnc3)O2)c(=O)[nH]c1=O to O=C(COC(=O)c1ccc(F)cc1)NCC1COc2ccccc2O1 (configuration not stated), the max response, negative = inhibition falls from 22.6% to -19.4%.

Compared with Cc1ccc(NC(=O)COC(=O)CN2CCSC2=O)cc1F, Cc1csc(=O)n1CCC(=O)OCC(=O)Nc1ccc(N2CCOCC2)cc1 is lower in max response, negative = inhibition: 37.5% for the first, -0.664% for the second.

Going from CCNC(=O)N1CCCC(C(=O)c2ccc(-c3ccccc3)cc2)C1 (configuration not stated) to Cn1nccc1C(=O)N1CCCC(C(=O)c2ccc(Oc3ccccc3)cc2)C1 (configuration not stated), the max response, negative = inhibition rises from 10.6% to 22.9%.

Going from CC1(C(=O)Nc2cccc3c2CCCC3)CCN1C(=O)CCc1ccc(Cl)cc1Cl (configuration not stated) to COc1ccc(OC)c(NC(=O)C2(C)CCN2C(=O)Cc2ccccc2)c1 (configuration not stated), the max response, negative = inhibition rises from 9.05% to 19.2%.

Going from COc1cccc(CNc2nc3cc(-c4csc5ccccc45)sc3c(=O)n2C)c1 to COc1ccc(-n2cc(CN(C)Cc3n[nH]c(=O)[nH]3)c(-c3cccc(F)c3)n2)cc1, the max response, negative = inhibition falls from 6.45% to 0.876%.

First: COc1cc2c(cc1OC)C(C(C)C)=NC(C)(C)C2
Second: CCCCNC(=O)C[C@@H]1C[C@@]2(C(=O)OC)CC(C)(C)CC=C2N(Cc2ccco2)C1=O
The max response, negative = inhibition of the first is lower: -19.9% for the first, 22.3% for the second.

First: CCOC(=O)C1CCCN(C(=O)c2ccc(C)c(F)c2)CC1 (configuration not stated)
Second: Cc1ccc(C(=O)OCC(=O)NC2CCCCCCC2)cc1C
The max response, negative = inhibition of the first is lower: -26.1% for the first, 5.37% for the second.

First: Cc1sc2ncnc(SCC(=O)NC3CCS(=O)(=O)C3)c2c1C (configuration not stated)
Second: O=C(COC(=O)/C=C/c1ccc(Cl)cc1)NC1CCS(=O)(=O)C1 (configuration not stated)
The max response, negative = inhibition of the first is higher: -20.5% for the first, -20.8% for the second.

Going from Cc1ccc2[nH]cc(CCNC(=O)C3CCCCC3)c2c1 to CC1(C(=O)NCCc2c[nH]c3ccccc23)C=CC2(CCCCC2)N1C(=O)c1ccccc1 (configuration not stated), the max response, negative = inhibition rises from 11.6% to 45.7%.

Compared with CCOc1ccc(CN2CCCN(C)CC2)cc1, CCOc1ccc(CN2CCN(CCCc3ccccc3)C(CCO)C2)cc1 (configuration not stated) is higher in max response, negative = inhibition: -29.1% for the first, -25.6% for the second.

Going from C[C@H]1CN([C@@H](C)CO)C(=O)CCCn2cc(nn2)CO[C@@H]1CN(C)S(=O)(=O)c1cccc(C#N)c1 to C[C@H](CO)N1C[C@H](C)[C@@H](CN(C)S(=O)(=O)c2ccc(Oc3ccccc3)cc2)OCc2cn(nn2)CCCC1=O, the max response, negative = inhibition falls from 14.4% to 2.13%.

First: COc1ccc(N2c3ccccc3CN(Cc3ccccc3)[C@@H](C)[C@H]2Cc2ccc(-c3ccccc3)cc2)cc1
Second: OCCC1CN(Cc2ccc(Oc3ncccn3)cc2)CCN1CCc1ccccc1 (configuration not stated)
The max response, negative = inhibition of the first is higher: 9.42% for the first, -10.3% for the second.

Compared with CCC(=O)N1Cc2cc(C(=O)NCc3cccc(F)c3)nc(-c3cccc(C4=CCCC4)c3)c2[C@H]1CCO, COc1ccc(-n2cc(CNC3CCOCC3)c(-c3cccc(F)c3)n2)cc1 is higher in max response, negative = inhibition: -8.57% for the first, -0.354% for the second.

Compared with CCOC(=O)c1c(C)[nH]c(C)c1C(=O)COC(=O)/C=C/c1cccc([N+](=O)[O-])c1, CC(=O)Nc1ccc(C=CC(=O)c2ccc([N+](=O)[O-])cc2)cc1 is lower in max response, negative = inhibition: 19.7% for the first, 1.23% for the second.

Compared with Cc1cc(NC(=O)CSCc2nc(-c3cccc(Cl)c3)oc2C)no1, Cc1cc(NC(=O)c2cc3ccccc3o2)no1 is higher in max response, negative = inhibition: -28.8% for the first, 3.37% for the second.

Going from Cc1ccc(-c2nc(CS(=O)CC(=O)NC3CCCC3)c(C)o2)cc1 (configuration not stated) to CC1(C)OC(=O)C2=C(C[C@@H](C3CCCC3)O[C@@H]2c2ccc(Cl)cc2)O1, the max response, negative = inhibition falls from 12.9% to 0.96%.

Compared with CN(C)C(CNC(=O)Cc1ccc([N+](=O)[O-])cc1)c1ccccc1 (configuration not stated), O=[N+]([O-])c1ccc(N2CCN(CC(O)COc3ccccc3)CC2)cc1 (configuration not stated) is lower in max response, negative = inhibition: -19% for the first, -27.1% for the second.

First: CCCOc1ccc(Cn2c(O)cc(=O)[nH]c2=O)cc1
Second: CCOc1ccc(CN2CCN(Cc3ccc4cc(F)ccc4n3)CC2CCO)cc1 (configuration not stated)
The max response, negative = inhibition of the first is higher: -8.86% for the first, -27.2% for the second.

Compared with CC1(C(=O)NS(=O)(=O)c2ccccc2)CCN1C(=O)C1CCCCC1 (configuration not stated), CC(C)(C)C1CCC(=O)N2CCC[C@]2(c2ccccc2)C1 (some centres not stated) is higher in max response, negative = inhibition: -29.5% for the first, 0% for the second.

First: CC1CC(NC(=S)N(C)C)CC(C)(C)C1 (configuration not stated)
Second: CCCCNC(=O)C[C@@H]1C[C@@]2(C(=O)OCC)CCC=C2N(Cc2cccc3ccccc23)C1=O
The max response, negative = inhibition of the first is lower: -2.04% for the first, 0% for the second.

Compared with CC(CC(=O)O)C(=O)c1ccc(Cl)c([N+](=O)[O-])c1 (configuration not stated), CN(CC(=O)O)C(=O)c1ccccc1 is lower in max response, negative = inhibition: 7.05% for the first, -19.9% for the second.

First: CCCCn1nnnc1C(c1ccccc1)N1CCN(c2ccccc2OC)CC1 (configuration not stated)
Second: OCCC1CN(Cc2cnc(-c3ccccc3)s2)CCN1CCc1ccccc1 (configuration not stated)
The max response, negative = inhibition of the first is higher: -12.3% for the first, -27.8% for the second.

Compared with OC(c1ccc(F)cc1)c1ncc(-c2cccc(C(F)(F)F)c2)[nH]1 (configuration not stated), Cc1ccc(-c2cnc(C(O)c3cc(Cl)cc(Cl)c3)[nH]2)cc1 (configuration not stated) is higher in max response, negative = inhibition: 4.48% for the first, 17.6% for the second.

Going from CCc1cccc(CC)c1N1C(=O)CC(Sc2ccccc2N)C1=O (configuration not stated) to Cc1cc(Br)cn2c(Cc3ccccc3C(F)(F)F)c(-c3ccc(Cl)cc3)nc12, the max response, negative = inhibition rises from -0.919% to 3.99%.

First: O=c1c2c3c(sc2n(CCN2CCCC2)c(=O)n1Cc1ccccc1)CCCCC3
Second: CCn1c(=S)[nH]c2sc3c(c2c1=O)CCCCC3
The max response, negative = inhibition of the first is lower: -21.9% for the first, -15.3% for the second.

Going from Cc1ccc(CN2CCN(Cc3cccc(C)n3)CC2CCO)cc1 (configuration not stated) to Cc1ccc(CN2CCN(Cc3ccc4ncccc4c3)CC2CCO)cc1 (configuration not stated), the max response, negative = inhibition rises from -24.5% to -16%.

Compared with OCCC1CN(Cc2ccccc2-c2ccco2)CCN1Cc1ccsc1 (configuration not stated), OCCC#Cc1ccc(CN2CCN(Cc3ccsc3)C(CCO)C2)cc1 (configuration not stated) is lower in max response, negative = inhibition: -16.3% for the first, -22.9% for the second.

Compared with CC(=O)Nc1ccc(CN2CCN(Cc3ccc(F)c(F)c3)C(CCO)C2)cc1 (configuration not stated), CN1OC[C@@H]2CN(S(=O)(=O)c3cccc4ccccc34)[C@H](c3ccc(N4CCCCC4)cc3)C[C@@H]21 is lower in max response, negative = inhibition: 7.18% for the first, 0% for the second.

Work on CCCCOCCCNC(=O)C[C@@H]1C[C@@]2(C(=O)OCC)CCCC=C2N(CCC2=CCCCC2)C1=O yielded a max response, negative = inhibition of 2.81%.
